A selection: hits, their analogues and other compounds. The true share with any hit is near 12%.
OTUD3 inh: inhibitors of human OTUD3 deubiquitinase; OTU domain-containing protein 3 (Homo sapiens), Q5T2D3; purified OTUD3, Ub-rhodamine fluorescence, 2 h; inhibition, % at 25 µM; hit rate 0.7% among 47,000
USP17 block: inhibitors of human USP17 deubiquitinase | hit rate 6.5% among 47,000 | inhibition, % at 50 µM | Ubiquitin carboxyl-terminal hydrolase 17-like protein 5 (Homo sapiens), A8MUK1 | purified USP17, Ub-rhodamine cleavage fluorescence, 3 h
Target sequence (A8MUK1 whole entry, looked up): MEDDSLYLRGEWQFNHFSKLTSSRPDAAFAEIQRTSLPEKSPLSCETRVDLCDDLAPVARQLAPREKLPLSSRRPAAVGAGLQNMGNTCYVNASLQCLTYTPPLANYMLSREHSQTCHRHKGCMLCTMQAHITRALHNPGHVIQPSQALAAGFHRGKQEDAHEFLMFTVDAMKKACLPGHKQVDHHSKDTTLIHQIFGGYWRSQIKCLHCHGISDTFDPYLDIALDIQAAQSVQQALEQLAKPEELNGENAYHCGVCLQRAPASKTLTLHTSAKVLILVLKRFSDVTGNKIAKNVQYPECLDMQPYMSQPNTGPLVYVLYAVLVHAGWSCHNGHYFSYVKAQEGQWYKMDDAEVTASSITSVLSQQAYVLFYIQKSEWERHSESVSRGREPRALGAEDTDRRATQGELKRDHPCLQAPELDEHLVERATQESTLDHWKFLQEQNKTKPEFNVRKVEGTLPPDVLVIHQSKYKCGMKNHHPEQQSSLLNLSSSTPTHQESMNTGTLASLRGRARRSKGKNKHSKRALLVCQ
USP30 inh: inhibitors of human USP30 deubiquitinase | hit rate 5.3% among 47,000 | inhibition, % at 25 µM | purified USP30, Ub-rhodamine cleavage fluorescence | AID 1645860, 2021
USP28 inh: inhibitors of human USP28 deubiquitinase; Ubiquitin carboxyl-terminal hydrolase 28 (Homo sapiens), Q96RU2; purified USP28, Ub-rhodamine cleavage fluorescence, 30 min; inhibition, % at 25 µM; hit rate 3% among 47,000
Large screens that a line does not name were inactive. Rule as the data show it: active = inhibition above about 30%; inactive = the rest.

Cc1ccccc1NC(=O)c1c(O)c2cnn(Cc3ccccc3)c2[nH]c1=O	USP17 block 35
Oc1ccc2ccccc2c1CN1CCCC1	none
O=C(CCc1nnc2ccc(N3CCCCC3)nn12)NCCN1CCCC1	none
O=C(NCc1ccccn1)C1CCN(c2cncnc2N2CCCCC2)CC1	USP28 inh 41
O=C(Cn1cnc2c(sc3ccccc32)c1=O)Nc1ccc(F)c(F)c1	none
Cc1ccc(NC(=O)c2nnn(-c3ccccc3)n2)cc1	none
FC(F)(F)c1cccc(CSc2ccc3nnc(-c4ccccn4)n3n2)c1	USP30 inh 32.4, USP28 inh 77.6
Cc1ccc(C(=O)c2cn(CC(=O)Nc3ccc(Cl)cc3)c3ccc(F)cc3c2=O)cc1	none
Fc1cccc(-c2nnc3ccc(SCc4ccccn4)nn23)c1	USP30 inh 30.2
Cn1nccc1-c1cncc(C2CCCN(S(C)(=O)=O)C2)n1 (stereo unspecified)	none
O=C(NCc1cccnc1)c1cccc(-c2ccc(N3CCCC3)nc2)c1	none (no result: USP30 inh, USP28 inh)
COc1ccccc1CC(NC(C)=O)C(=O)NC1CCN(c2nc(C)cc(C)n2)CC1 (stereo unspecified)	none
Cc1ccc(C)c(NC(=O)C(Sc2nnc(C)n2Cc2ccccc2)c2ccccc2)c1 (stereo unspecified)	USP30 inh 30 (no result: USP17 block)
Cc1cccc(N2C(=O)/C(=C\c3ccc(N4CCOCC4)s3)c3ccccc3C2=O)c1	USP17 block 42
Cc1nn(-c2ccc([N+](=O)[O-])cc2)c(C)c1-c1nc2ccccc2[nH]1	USP30 inh 63, USP28 inh 37
CCCCCSc1ncnc2c1sc1nc(C(C)C)c3c(c12)CCC3	none
Cc1nc(-c2ccc(NC(=O)N3CCN(c4ccccc4F)CC3)cc2)no1	none
CC(C)(C)OC(=O)NCc1ccc(C(=O)Nc2ccc(CN3CCOCC3)cc2)cc1	none
COc1ccccc1-c1nc(SCc2ccccn2)n[nH]1	none
C[C@@H](C(=O)NCc1ccc2c(c1)OCO2)N1C(=O)N2CCc3c([nH]c4ccccc34)[C@@]2(C)C1=O	USP30 inh 33
O=C(O)C(Cc1ccccc1)NS(=O)(=O)c1ccc2c(c1)OCCO2 (stereo unspecified)	none
Cc1ccc(NC(=O)CCc2nc(CSc3nnc(-c4ccncc4)o3)no2)c(C)c1	none
O=C(Cn1c(-c2nc(-c3cccc(F)c3)no2)cccc1=O)NCc1ccco1	USP17 block 39.7
CC(C)(C)c1cc(N2CCN(CCO)CC2)nc(-c2ccccn2)n1	none
Cc1ccc(-n2nnc(C(=O)Nc3ccc(F)cc3)c2C)cc1C	none
Cc1noc(NS(=O)(=O)c2ccc(NC(=O)COc3ccc(N(C)C(=O)c4ccc(Cl)cc4)cc3)cc2)c1C	none (no result: USP30 inh, USP28 inh)
C=C1C(=O)O[C@@H]2C[C@@]3(C)CCCC(=C)[C@@H]3C[C@H]12	none
Cc1ccc2[nH]cc(S(=O)(=O)c3ccc(C)c(F)c3)c(=O)c2c1	USP17 block 60
Cc1oc(-c2[nH]ncc2C(=O)N2CCCC2)cc1S(=O)(=O)N1CCN(CC(C)C)CC1	none
Cc1ccc(NC(=O)c2sc3ncn(CC(=O)N4CCN(c5ccccn5)CC4)c(=O)c3c2C)c(Br)c1	USP17 block 59
NC(=O)C[C@@H](NC(=O)[C@@H]1CCCN1C(=O)[C@H](Cc1ccccc1)n1c(=O)[nH]c2ccccc2c1=O)C(=O)O	none
COc1ccc(Cl)cc1NC(=O)Cn1c(=O)n(CCCCC(=O)NCCc2ccccc2)c(=O)c2ccccc21	none
CC(C)(C)CC(=O)N1CCN(c2ccc(N3CCCCC3)nn2)CC1	none
CCCc1cc(CNC(=O)C2(C)CC(=O)N=C3C=C(C)C=CN32)on1 (stereo unspecified)	none
Cc1ccc(S(=O)(=O)N2CCC(n3cnc4ccc(C)cc4c3=O)CC2)cc1	USP30 inh 35
CCOC(=O)Cn1c(-c2ccc(Cl)cc2)ccc(C#N)c1=O	USP30 inh 30.3
Cc1ccc(-n2nc(C)c3c(C)cc(C(=O)NCc4cccs4)nc32)cc1	USP17 block 31.2, USP30 inh 46.3
COc1ccc(C(=O)Nc2nc3n(n2)C(c2ccccc2)CC(=O)N3)cc1 (stereo unspecified)	USP17 block 73, USP30 inh 35
CS(=O)(=O)c1ccc2nc(N(Cc3cccnc3)C(=O)c3ccc4ccccc4c3)sc2c1	USP17 block 52.6, USP30 inh 51.5
CCCc1nc2sc3c(NCc4ccco4)ncnc3c2c2c1CCC2	USP28 inh 80
Fc1ccc(OCCn2c(COc3ccccc3)nc3ccccc32)cc1	none
COc1cccc(S(=O)(=O)Nc2ccc(-c3nnc(-c4ccccc4)o3)cc2)c1	none
O=C(NC1CCCCC1)C(c1ccc(Cl)cc1)N(C(=O)c1cnccn1)c1ccc2c(c1)OCO2 (stereo unspecified)	USP17 block 43
COc1ccc(NC(=O)Cn2cc(C(=O)c3ccc(F)cc3)c(=O)c3cc(C)ccc32)cc1	USP17 block 75.5, USP30 inh 31.7
O=C(Cc1cccs1)Nc1nnc(SCc2ccc([N+](=O)[O-])cc2)s1	none
Cc1ccc(C2C3=C(NCCN=C3c3ccccc3)C(=O)N2c2ccccc2)cc1 (stereo unspecified)	USP30 inh 40.6
O=C(c1ccc(COc2cccc3ccccc23)o1)N1CCC(Cc2ccccc2)CC1	USP17 block 68
Cc1cc(NC(=O)COc2ccc(F)c(Cl)c2)no1	USP28 inh 40
CCOc1ccc(CCNC(=O)c2ccc3c(c2)N(CC)C(=O)c2ccccc2S3)cc1OCC	USP28 inh 60
O=c1[nH]c(-c2ccncc2)nc2c1CN(Cc1cccc(O)c1)CC2	none
O=C(Cn1c(-c2nc(-c3ccccc3)no2)cccc1=O)Nc1ccccc1	USP17 block 34.1
COc1cc(NC(=O)Cn2c(=O)n(CC3CCC(C(=O)NC4CCCC4)CC3)c(=O)c3ccccc32)cc(OC)c1 (stereo unspecified)	OTUD3 inh 42.6, USP17 block 60.9, USP30 inh 43.7
Clc1ccccc1CSc1ncnc2c1sc1nc(-c3ccccc3)c3c(c12)CCC3	none
COc1c2n(c3ccccc13)[C@@]1(O)C(=O)N(C)C(=O)[C@@]1(O)c1c-2n(C)c2ccc(Cl)cc12	OTUD3 inh 50, USP17 block 59, USP28 inh 42
Cc1ccc(S(=O)(=O)N2CCCSc3ccccc32)cc1	none
Cc1oc2ncnc(Oc3ccc(F)cc3)c2c1C	USP30 inh 41
Cc1cccc(C(=O)N2CCN(CC(=O)Nc3nnc(-c4cccc(C)c4)s3)CC2)c1	none
Cc1ccc(NC(=O)Nc2ccc(C)n(CC(=O)Nc3cc(C)ccc3C)c2=O)cc1	OTUD3 inh 46, USP17 block 54, USP30 inh 65, USP28 inh 30
COCCOc1ccc(C(=O)N[C@H](C)c2nc3cc(-c4ccccc4F)ncn3n2)cc1	none
CS(=O)(=O)c1cccc(-c2nnc(NC(=O)c3ccc(Cc4ccccc4)cc3)o2)c1	USP30 inh 35
O=C1CN(C(=O)c2ccc(N3CCC(Cc4ccccc4)CC3)nn2)CCN1	none
CC(C)c1nc2sc3c(NCCCN4CCOCC4)ncnc3c2c2c1CCC2	USP28 inh 48
CN(C)C(=O)c1ccc(OC2CCN(C(=O)c3ccc(F)cc3)CC2)nc1	none
COc1cccc(OC)c1C(=O)OCC(=O)Nc1ccc(Oc2ccccc2)cc1	USP28 inh 34
O=C(CCCCCn1c(=O)[nH]c2ccccc2c1=O)NCCc1ccc(Cl)cc1	none
O=c1c(O)c(-c2ccc(O)c(O)c2)oc2cc(O)cc(O)c12	OTUD3 inh 95, USP17 block 97, USP30 inh 81, USP28 inh 98
Cc1cccc(NC(=O)Cn2c(=O)n(CC(=O)NCCc3ccccc3)c(=O)c3ccccc32)c1C	USP30 inh 48
